The list is not random: actives were taken first. Their share in the collection is about 11%.
Tau fibril FP = tau fibrillization inhibition (FP). P10636. K18 P301L tau heparin fibrillization, Alexa594 FP, 6 h. Potency, µM (doses to about 57.7 µM), most hits filed as inhibitors. actives 0.39% (n = 280,000); note: nearly all actives have a fitted effect of over 55% in size
Target sequence (P10636 561-689 P618L limits assumed): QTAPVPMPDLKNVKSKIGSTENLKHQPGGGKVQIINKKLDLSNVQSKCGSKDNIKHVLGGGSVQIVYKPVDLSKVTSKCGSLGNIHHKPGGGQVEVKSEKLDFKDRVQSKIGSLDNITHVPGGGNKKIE
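Recombinant K18 P301L […], labeled with Alexa 594 at 0.24 uM over 15 uM unlabeled; heparin inducer 20 uM final; 37 C, 6 hr; FP endpoint.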
Tau fibril ThT = tau fibrillization inhibition (ThT binding). P10636. actives 2.1% (n = 270,000). AID 1460. Potency, µM (series often up to 57.4 µM), usual class: inhibitors. recombinant tau K18 P301L, heparin-induced fibrillization, ThT fluorescence; note: nearly all actives have a fitted effect of over 55% in size
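Fibril formation assay: tau K18 P301L at 15 uM with trace Alexa 594 label, heparin inducer 20 uM, pH 7 sodium acetate buffer, 37 C for 6 hr; endpoint ThT signal.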
G9a inh = inhibitors of human histone lysine methyltransferase G9a; Q96KQ7; G9a H3K9 monomethylation, AlphaScreen, 2 h; Potency, µM (highest dose often 102 µM), actives largely listed as inhibitors; actives 8.8% (n = 350,000); AID 504332; note: nearly all actives have a fitted effect of over 75% in size
Target sequence (Q96KQ7 913-1193 limits assumed): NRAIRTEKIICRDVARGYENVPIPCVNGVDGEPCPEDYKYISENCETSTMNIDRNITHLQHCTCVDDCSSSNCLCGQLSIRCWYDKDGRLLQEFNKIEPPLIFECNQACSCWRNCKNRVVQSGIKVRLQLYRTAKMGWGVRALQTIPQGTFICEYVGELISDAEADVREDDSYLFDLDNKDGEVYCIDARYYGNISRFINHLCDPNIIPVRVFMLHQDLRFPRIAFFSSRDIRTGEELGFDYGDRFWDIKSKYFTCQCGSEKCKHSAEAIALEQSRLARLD
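Signal arises when biotinylated H3K9 peptide, once monomethylated, bridges streptavidin donor and antibody-captured acceptor beads. Enzyme at 20 nM was preincubated 15 min with test compounds; peptide 500 nM and SAM 20 uM then reacted for 2 h.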
Tau fluor counter = counter-screen for tau fibril formation inhibitors; actives 0.93% (n = 280,000); tau K18 P301L (four-repeat tau fragment) Alexa594 fluorescence, heparin fibrillization; AID 1463; Potency, µM (series often up to 57.7 µM); note: nearly all actives have a fitted effect of over 55% in size
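Human K18 P301L tau (15 uM unlabeled plus 0.24 uM Alexa 594-labeled, final) in 100 mM sodium acetate pH 7 was mixed with compound and 20 uM heparin and incubated 6 hr at 37 C.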
Sfp PPTase inh = inhibitors of Bacillus subtilis Sfp phosphopantetheinyl transferase. Q9F4F7. actives 3.5% (n = 310,000). Biochemical Sfp PPTase activity, qHTS. Potency, µM, hits mostly inhibitors. AID 1490;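 note: the enzyme is Sfp with the accession as filed and its product quenches rhodamine fluorescence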
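Sfp 15 nM + cpd, 15 min RT; start w/ rhodamine-CoA 5 uM, BHQ-2-YbbR 12.5 uM (final); 50 mM Hepes pH 7.6, 10 mM MgCl2, 0.01% NP-40, 0.01% BSA; read 525/598 nm at 0 and 30 min.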
Coupling enz = coupling enzyme interference in Giardia aldolase counter-screen | activity change, negative = inhibition, % at 58.2 µM, hits read low | actives 0.67% (n = 290,000) | coupling enzyme system counterscreen, AmpLite Red fluorescence | AID 2472; in the data active = activity change below about -30%
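Activity here indicates interference with the coupling reaction, not aldolase inhibition. Compounds at 57.5 uM final met coupling enzymes for 10 min at RT; substrate and AmpLite Red detection followed, with a 525/598 nm fluorescence read after 20 min.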
Numbers stand for hits; n = inactive; u = inconclusive; x = no result shown; [ ] = dose if it differs, or a comment. Unless noted, calls come from the whole dose curve; as a rule, active = well fitted curve in the direction sought with a large enough effect; inconclusive = small, poorly fitted or top-dose-only effect, or another doubt; inactive = no such curve, though single readings can be large; an effect the other way counts as inactive or inconclusive.

SMILES | Tau fibril FP | Tau fibril ThT | G9a inh | Tau fluor counter | Sfp PPTase inh | Coupling enz
CCOC(=O)c1ccc(NS(=O)(=O)c2ccc3c(c2)OCCO3)cc1 | n | n | n | n | x | x
Cc1ccc(CNC(=O)c2c(O)nc3ccccn3c2=O)cc1 | n | n | u | n | x | x
COc1ccc(NC(=S)NC(NC(=O)CCl)C(Cl)(Cl)Cl)c([N+](=O)[O-])c1 (centres undefined) | n | 16µM | 25µM | u | 25µM | n
COC(=O)C1C(O)C(C)C(O)C(C)(O)/C=C\C=C(/C)C(=O)Nc2c(C)c(OC(C)=O)c3c(c2O)C(=O)C(C)=C2OCOC(=C23)/C(C)=C/C(C)(O)C(O)C(C)C1O (centres undefined) | u | x | u | 3.98µM[quencher] | u | -41.6
Oc1ccccc1/C=N/NC(=S)NC1CC2C=CC1C2 (centres undefined) | n | n | u | u | n | n
O=[N+]([O-])C1=CC=C2C(=NC3(CCCCC3)N2O)C1=NCCc1ccccc1 | n | u | 7.08µM | n | n | -64.5
COC(=O)Cc1c(C)c2ccc(OCc3nn[nH]n3)c(C)c2oc1=O | n | n | n | n | n | n
CSc1nnc(-c2cccn(Cc3ccccc3)c2=O)o1 | n | n | n | n | n | n
Cc1ccc(C(=O)CSC2=NC(N)=C(C#N)C3(CCCCC3)C2C(N)=O)cc1 (centres undefined) | u | 25µM | 40µM | n | 45µM | n
O=C(Nc1ccc2ccccc2c1)C(=O)C1C(=O)Nc2ccccc21 (centres undefined) | n | 3.98µM | x | n | n | n
CCCOc1cccc(C(=O)N(Cc2cc(OC)c(OC)c(OC)c2)C2CCS(=O)(=O)C2)c1 (centres undefined) | n | n | n | n | x | x
COc1cc(C(=O)Nc2cc3c(cc2C)n(C)c(=O)c(=O)n3C)cc(OC)c1OC | n | n | n | n | x | x
COc1cc(N=Nc2ccc3ccccc3c2)ccc1O | x | x | n[12.7 µM] | x | n | n
Cc1cccc2cc3c(N)c(C(=O)N4CCc5ccccc54)sc3nc12 | u | 4.5µM | 1.4µM | u | n | n
O=C(O)Cc1c(C(=O)O)[nH]c2ccc(C(=O)O)cc12 | n | x | 50.1µM | n | n | n
Cc1c(C(=O)O)sc2nc3n(c(=O)c12)CCC3 | n | n | 40µM | n | n | n
Cc1nc(N)sc1C(=O)N1N=N1 | n | u | 8.91µM | n | n | n
NC(=S)Nc1nc2ccccc2[nH]c1=O | n | u | 7.94µM | n | u | n
Cc1ccccc1OCC(=O)NC(=S)Nc1ccc(N2CCOCC2)c(Cl)c1 | n | u | u | n | n | n
COc1ccc(-c2nn(-c3ccccc3)cc2C2CC(c3cccs3)=NN2C(=O)CCC(=O)O)cc1 (centres undefined) | n | x | x | n | n | n
O=[N+]([O-])c1ccc(-c2ccc(/C=N/c3c(-c4ccco4)nc4ccccn34)o2)c(Cl)c1 | n | 2µM | u | n | n | n
COc1ccc(CCNC(=O)CSc2ccc3ccccc3c2)cc1OC | n | u | 25µM | n | n | n
COC(=O)C1=C(CN2CCc3ccccc32)NC(=O)NC1c1cc(C)ccc1C (centres undefined) | n | u | u | n | u | n
COc1ccccc1C(=O)NC(=S)Nc1ccc(N2CCOCC2)c(Cl)c1 | n | u | 8.91µM | u | 31.6µM | n
O=C(O)c1ccc(N=Nc2c(O)ccc3ncccc23)cc1 | x | x | 10µM | x | n | n
SMILES | Tau fibril FP | Tau fibril ThT | G9a inh | Tau fluor counter | Sfp PPTase inh | Coupling enz
Cc1ccc(C)c(N2CCN(C(=O)Cn3cnc4onc(-c5ccc(F)cc5)c4c3=O)CC2)c1 | u | n | n | u | x | x
CCn1c(=S)[nH]c2cc(C(=O)O)ccc21 | n | n | 45µM | n | u | n
COC(=O)Cc1c(C)c2ccc(OCc3nn[nH]n3)cc2oc1=O | n | n | u | n | n | n
Cc1cccc(N2CCN(C(=O)c3cc(C)oc3C)CC2C)c1 (centres undefined) | n | n | n | n | n | n
CC1CCN(c2oc(-c3cccs3)nc2S(=O)(=O)c2ccccc2)CC1 | n | n | u | n | x | x
Cc1ccc(S(=O)(=O)NCCCNS(C)(=O)=O)cc1 | n | n | n | n | n | n
O=C(NC1CCCCC1)c1c[nH]c2ccc(S(=O)(=O)Nc3ccccc3F)cc2c1=O | 28µM | n | n | u | x | x
COc1ccc(C)cc1NC(=O)Nc1nnc(N2CCCCC2)s1 | n | n | n | n | x | x
O=C(Cn1c(=O)n(Cc2ccc3c(c2)OCO3)c(=O)c2ccccc21)Nc1cccc(Cl)c1 | 28µM | u | n | u | x | x
CSCCC(NC(=O)c1cc(CC(C)C)oc1C)C(=O)O (centres undefined) | n | n | n | n | n | n
c1cc2c(cc1Nc1nc(-c3ccc4c(c3)OCO4)cs1)OCCO2 | n | 3.2µM | u | 8.9µM[quencher] | n | n
COc1ccccc1CNS(=O)(=O)c1ccc2[nH]c3c(c2c1)CCCCC3 | u | n | n | 16µM[quencher] | x | x
COc1ccc(-c2cc(C(F)(F)F)nc(SCC(=O)Nc3ccc(C(C)=O)cc3)n2)cc1 | u | n | n | u | x | x
CCCCCCCCCCCC1=C(O)C(=O)C=C(O)C1=O | 20µM | 10µM | x | 11µM[quencher] | n | n
CC(C)(C)OC(=O)N/N=C\c1cccnc1 | n | n | 1.26µM | n | n | n
CCc1cccc2c(-c3ccccc3)nc(SCC(=O)Nc3ccccc3)nc12 | n | n | n | n | x | x
Cc1cc(-c2ccc(S(=O)(=O)Nc3ccc(Cl)cc3C)cc2)on1 | u | n | u | u | x | x
COc1ccc(N=C2NC(=O)/C(=C/c3ccc(O)c(OC)c3)S2)cc1 | n | 3.55µM | u | u | n | n
O=C(O)c1ccccc1Nc1ccccc1C(=O)O | n | n | 79.4µM | n | n | n
